# Laboratory results as given in PubChem BioAssay AID1732 (National Center for Advancing Translational Sciences (NCATS), 2009).
# Some of the results follow. Records with an inconclusive call do not appear. The source made the active and inactive calls. The call rests on the fitted dose curve; in most records, active means well fitted inhibition curve with a large enough effect; inconclusive means small, poorly fitted or top-dose-only effect, or effect the other way, or another doubt; inactive means no such curve, though single readings can be large or run the other way.
# Target: Dual specificity mitogen-activated protein kinase kinase 1 (Homo sapiens) (UniProt Q02750)
# Sequence (Q02750 whole entry, looked up): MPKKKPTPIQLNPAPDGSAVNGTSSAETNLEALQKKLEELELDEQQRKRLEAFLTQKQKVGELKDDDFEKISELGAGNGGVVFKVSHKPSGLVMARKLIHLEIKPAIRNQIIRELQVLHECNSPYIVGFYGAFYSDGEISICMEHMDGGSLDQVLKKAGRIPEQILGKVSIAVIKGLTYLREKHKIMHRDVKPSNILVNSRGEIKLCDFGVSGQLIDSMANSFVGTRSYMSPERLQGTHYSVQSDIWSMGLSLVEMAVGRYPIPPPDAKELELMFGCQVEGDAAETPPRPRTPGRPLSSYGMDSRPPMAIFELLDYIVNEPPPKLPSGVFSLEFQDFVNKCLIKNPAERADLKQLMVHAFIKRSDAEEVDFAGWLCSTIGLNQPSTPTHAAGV
# Test: Assay for Inhibitors of the ERK Signaling Pathway using a Homogeneous Screening Assay: MEK Inhibition
# Details: series mostly up to 76.9 µM
# Description: qHTS Assay for Inhibitors of the ERK Signaling Pathway using a Homogeneous Screening Assay
# NIH Chemical Genomics Center [NCGC]
# NIH Molecular Libraries Screening Centers Network [MLSCN]
# Assay Submitter (PI): Dr. Wei Zheng, NCGC/NIH
# The Ras/extracellular-signal-regulated kinase (ERK) mitogen activated protein (MAP) kinase signaling pathway (ERK1/2 cascade) plays is a key role in transmitting signals from the cell surface to the nucleus (Nishida and Gotoh 1993; Chang and Karin, 2001). The cascade is initiated by the small G-protein Ras, which recruits Raf […], where activation occurs. Alternatively, this pathway can be activated by elevating intracellular cAMP.
# Activation of the ERK pathway is essential in increased cell division and cell survival. Sustained and constitutive activation of the ERK pathway, however, has been linked to uncontrolled cell proliferation, increased cell survival, and tumor progression. Thus, the ERK has been as an attractive target for cancer chemotherapy in the past few years (Sebolt-Leopold and Herrera, 2004). Given its physiological and pathological importance, assessment of ERK phosphorylation has been broadly performed in both basic research and drug discovery. Most assays for the measurement of ERK phosphorylation use the antibody-based detection methods, such as western blot and ELISA. These assays require multiple reagent additions with cell wash steps and are not suitable for high-throughput screening.
# The current cell-based ERK phosphorylation assay was performed using AlphaScreen platform. AlphaScreen is a two bead-based proximity-dependent chemical energy transfer luminescent assay platform. The assay reagents (ERK SureFire(TM) kit) were supplied from TGR BioSciences (Australia). […]
# The HTRF kinase assay (components supplied as kit by Cisbio) was chosen for the EGFR and EGFR mutant enzyme assays that applied the time resolved fluorescence resonance energy transfer (TR-FRET) principle. […]
row,Compound,outcome
1,CCCNc1ncnc2sc(C)c(C)c12,inactive
2,CN(C)c1cc2c(Nc3ccc4c(cnn4Cc4ccccc4)c3)ncnc2cn1,inactive
3,O=[N+]([O-])c1ccccc1N/N=C1\CCc2ccccc21,inactive
